# Test results as given in PubChem BioAssay (NCATS).
# Results filed as inconclusive are left out. Unmarked numbers belong to inactive results. Calls come from the whole dose curve; as a rule, active = well fitted cell-killing curve with a large enough effect; inconclusive = small, poorly fitted or top-dose-only effect, or effect the other way; inactive = flat fitted curve, though single readings scatter. *1 amine or outer side, *2 acyl side, *3 side chain or, on linkers, in order; H or OH if unused. Where a SMILES comes first, the peptide text is derived from it. Bridges are numbered along the chain shown (N, C = ends). [ ]: non-standard residue; d: D form. The star is where a group is joined. ξ: configuration not given here. X10 = NC1=NCCC(C(N[*:1])C(=O)[*:2])N1; ΔAla(3-NHCONH2) = NC(=O)NC=C(N)C(=O)O; ξβ3hOrn = NCCCC(N)CC(=O)*; Dap = NC[CH](N)C(=O)O
# Test system: OV90
# Experiment: Primary qHTS to identify gynecologic anti-cancer compounds using libraries of approved drugs and bioactive compounds (AID 1345084); note: nearly all actives have a fitted effect of over 55% in size
# Details: Gynecologic cancer cell panel viability, ATPlite luminescence, 48 h; series mostly up to 57.5 µM; activity change, negative = cytotoxicity: at the top concentration
# Method in brief: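 Cells, 1,000 per well, plated 16 h, then exposed 48 h at 37 C to compounds. Viability by ATPlite luminescence after 15 min at room temperature.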
# % is set by controls: 0 for no effect and ±100 for the full control effect.
row,Structure (SMILES),"activity change, negative = cytotoxicity"
1,CC(=O)Nc1ccc(S(=O)(=O)Nc2cc(C)on2)cc1,10.4%
2,CCCCN(CCN(CCCC)C(=O)N1CCOCC1)C(=O)N1CCOCC1,-9.24%
3,C[C@H]1C[C@H](O)c2ccsc2S1(=O)=O,-1.58%
4,NC(=O)NS(=O)(=O)c1ccc(Cl)cc1,-3.44%
5,Cn1c(=O)c2c(ncn2CC(=O)O)n(C)c1=O,27.3%
6,C[C@H]1NCc2cc(-c3ccc4c(=O)c(C(=O)O)cn(C5CC5)c4c3OC(F)F)ccc21,19.6% [at 25.3 µM]
7,Cc1nc(C2CCCCC2)c(-c2ccc(S(N)(=O)=O)c(F)c2)o1,-10.9%
8,O=c1[nH]c(=O)n([C@H]2O[C@H](CO)[C@@H](O)[C@@H]2O)cc1/C=C\Br,-14.5%
9,COc1ccccc1OCC1CNC(=O)O1 (configuration not stated),0.286%
10,Nc1ccc([N+](=O)[O-])c(C(F)(F)F)c1,-5.45%
11,N#CSCC(=O)O,16.7%
12,CCCCN(CCCC)C(C(N)=O)c1ccc(OC)cc1 (configuration not stated),-13%
13,O=C(CCCl)NCCc1ccccc1,1.53%
14,O=[N+]([O-])c1ccc(-c2nc(-c3ccc(F)cc3)c(-c3ccncc3)[nH]2)cc1,-23.2%
15,CCC(C(=O)NC(=O)NC(C)=O)c1ccccc1 (configuration not stated),5.26%
16,CCCC(=O)OCOC(=O)C1=C(C)NC(C)=C(C(=O)OC)C1c1cccc(Cl)c1Cl (configuration not stated),-1.67%
17,Cc1ccccc1C(=O)N1CC/C(=N\OS(=O)(=O)O)c2ccc(Cl)cc21,8.7%
18,CC(NC(CCc1ccccc1)C(=O)O)C(=O)N1C(=O)N(C)CC1C(=O)O (configuration not stated),-2.17%
19,C1=CC2C3C=CC(C3)C2C1 (configuration not stated),1.69% [at 116 µM]

row,Structure (SMILES),"activity change, negative = cytotoxicity"
1,CC1CCCCN1CCCOC(=O)c1ccc(OC2CCCCC2)cc1 (configuration not stated),5.07%
2,CC(C(=O)O)c1ccc(/C=C2\CCCCC2=O)cc1 (configuration not stated),-2.97%
3,O=C(CO)[C@@H](O)[C@H](O)[C@@H](O)CO,16.8%
4,CC(=O)N(CC(O)CO)c1c(I)c(C(=O)NCCO)c(I)c(C(=O)NCC(O)CO)c1I (configuration not stated),4.67%
5,O=C(O)[C@H](O)[C@@H](O)[C@H](O[C@@H]1O[C@H](CO)[C@H](O)[C@H](O)[C@H]1O)[C@H](O)CO,12.7%
6,CCCCC(O)/C=C(C)/C=C/C=C/C(=O)N1CCCC1=O (configuration not stated),-1.55%
7,Cc1ncc([N+](=O)[O-])n1C,4.91%
8,CCCN(CCC)C(=O)C(CCC(=O)OCCCN1CCN(CCOC(=O)Cc2c(C)n(C(=O)c3ccc(Cl)cc3)c3ccc(OC)cc23)CC1)NC(=O)c1ccccc1 (configuration not stated),-18.7%
9,COC(=O)c1c(Cl)c(Cl)c(C(=O)OC)c(Cl)c1Cl,-0.0556% [at 116 µM]
10,NCCCC(N)CC(=O)NCC1NC(=O)C(CO)NC(=O)C(N)CNC(=O)C(C2CCN=C(N)N2)NC(=O)C(=CNC(N)=O)NC1=O (stereo not drawn) (H-[Dap]S[Dap](ξβ3hOrn)[ΔAla(3-NHCONH2)][X10]; lactam 1-C; configuration not given here),-2.62% [at 0.462 µM]
11,CC(NN)c1ccccc1 (configuration not stated),12.3% [at 25.3 µM]
12,c1ccc2occc2c1,18.6% [at 116 µM]
13,CCCCCOc1ccc(C2SC(=O)NC2=O)cc1OCC (configuration not stated),7.22%
14,CCCc1c2oc(C(=O)O)cc(=O)c2cc2c(=O)cc(C(=O)O)n(CC)c12,10.1%
15,COc1ccc2c(c1)CCCC2=O,-2.58%
16,Cc1ccc(O)cc1,-8.34%
17,CC(CCc1ccc2c(c1)OCO2)NN (configuration not stated),7.21%
18,Cc1cc(=O)oc2cc(O[C@@H]3SC[C@@H](O)[C@H](O)[C@H]3O)ccc12,14.7%
